Experimental data from PubChem BioAssay (NCI).
The panel holds about 83,000 compounds, 20% with a hit somewhere; the sample as a whole holds those more often.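 The endpoint reported here, percent growth, reads 100 for growth as untreated, 0 for no net growth and -100 for all cells dead.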 A number with no mark means an inactive call. Calls of active or inactive are those of the source.

These compounds were tested on HOP-92 NSCLC (assay: NCI-60 one-dose screen, 48 h (100 = growth as untreated, 0 = no growth, -100 = all killed)). Details: 10 µM unless noted.
Protocol: Growth inhibition of the HOP-92 human Non-Small Cell Lung tumor cell line is measured as a screen for anti-cancer activity. Cells are grown in 96 well plates and exposed to the test compound for 48 hours. Compounds are tested at a single concentration, which is 10^-5 M for most compounds. The reported endpoint is percent growth (GI% or GIPRCNT), where numbers from 0 - 100% represent growth inhibition, and numbers from -100% - 0 represent cell death. For example, a value of 40 represents 60% growth inhibition. A value of 0 means no net growth occurred over the course of the experiment. A value of -40 indicates 40% of cells at the beginning of the experiment died by the end of the experiment. A value of -100 means all cells are dead at the end of the experiment.
NCI-60 Human Tumor Cell Lines Screen was performed using the standard one-dose NCI protocol, which is described in more detail at https://dtp.cancer.gov/discovery_development/nci-60/default.htm.
Compounds with GIPRCNT values below 10 were considered active. Activity score was based on GIPRCNT using the following formula: […]
Score is 0 for GIPRCNT values of 100 or above, 50 for GIPRCNT values of 0, and 100 for GIPRCNT values of -100.

SMILES	growth
CNC(=O)c1cc(Oc2ccc3nc(NC(=O)Nc4ccc(F)cc4F)sc3c2)ccn1	-13.7% (active)
Cc1nc2cccc(NCc3ccc(C(=O)NO)cc3)c2c(=O)n1-c1ccccc1	15.3%
CCOC(=O)CCC(=O)P(=O)(O)O	38.9%
CC1OC(C(=O)N2CCN(CCO)CC2)CC1COC1CCCCC1 (stereo not given)	87% [50 µM]
COc1ccc(-c2cc(-c3ccc(Cl)cc3)c(C#N)c(=O)n2CCCCC(=O)NO)cc1	87.2%
Cc1oc2ccc(O)c(CN3CCCCCC3)c2c1C(=O)Nc1ccc(C(F)(F)F)cc1	34.9%
COc1cccc2cc(N(C)c3nc(C)nc4c3CCC4)ccc12	0.483% (active)
CCCn1cnc2c(c1=N)C(c1ccc(Cl)cc1)c1sc3c(F)cccc3c1O2 (stereo not given)	79.3%
O=c1c(Cc2ccc(F)cc2)cc(-c2ccccc2)nn1C/C(=N/O)c1ccccc1	42.6%
Nc1nc(N)c2c(n1)NC(c1ccc3c(c1)OCO3)CC(c1cccc(Nc3ccncc3)c1)=N2 (stereo not given)	70.7%
CCCCCCC/C=N/NC(=O)c1ccc(-n2cc(-c3ccccc3)nn2)cc1	87.1%
c1ccc2[nH]c(-c3ccc(-c4nccc5c4[nH]c4ccccc45)cc3)nc2c1	92.4%
COc1cc(CNC(=O)CCCC/C=C/C(C)C)ccc1OCc1cn(-c2cccc([N+](=O)[O-])c2)nn1	70.4%
C#Cc1ccc(NC(=O)Cc2ccc(/C=C/C(=O)c3nccn3C)cc2)cc1	96.5%
C=C(c1ccc(C(=O)O)c(F)c1)c1cc2c(cc1C)C(C)(C)C=CC2(C)C	62.4%
O=C(CN1C(=O)NC2NC(=O)NC21)N/N=C/c1cccc([N+](=O)[O-])c1 (stereo not given)	123%
O=C(O)/C=C\C(=O)Nc1ccc2c(c1)Cc1cc(F)ccc1-2	97.5%
Cc1cc(N2CCOCC2)nc(N(CCCNc2ccnc3cc(Cl)ccc23)Cc2ccc3c(c2)OCO3)n1	-25.8% (active)
C#Cc1cccc(Nc2nc(Cl)nc3cc(NC(=O)CCl)ccc23)c1	-82.7% (active)
CCN=c1sc2c(n1NC(=O)c1cc3ccc1CCc1ccc(cc1)CC3)C(=O)c1ccccc1C2=O	-9.79% (active)

SMILES	growth
C=C1C(=O)O[C@H]2[C@H]1CC/C(CNC(=O)/C=C/c1cc(OC)c(OC)c(OC)c1)=C\CC[C@@]1(C)O[C@@H]21	-36% (active)
Cn1cc(-c2ccc3occ(-c4cccc(-c5ccncc5)c4)c3n2)cn1	50.6%
COc1ccc2c(c1)c(-c1nc(-c3cn(C)c4ccncc34)cs1)cn2C	81.8%
CCN1CCN(C(=O)[C@]23CC[C@@H](C)[C@H](C)[C@@H]2C2=CC[C@@H]4[C@@]5(C)C/C(=C/c6ccncc6)C(=O)C(C)(C)[C@@H]5CC[C@@]4(C)[C@]2(C)CC3)CC1	45.2%
N#CSCc1cc(Cl)c(CSC#N)cc1Cl	11.8%
N#C/C(Sc1nc2sc3c(c2c(=O)n1Cc1ccccc1)CCCC3)=C1/SC=C(c2ccc(Cl)cc2)N1c1ccccc1	68.6%
O=C(Nc1ncc(Cc2cc(C(F)(F)F)ccc2Cl)s1)C(=S)N1CCOCC1	70.4%
C=CCn1c(SCC(=O)Nc2ccc(C(=O)/C=C/c3cc(OC)c(OC)c(OC)c3)cc2)nnc1-c1cc(-c2ccc(S(N)(=O)=O)cc2)nc2ccccc12	96.9%
CCCC1Cc2cc(-n3nc(C)c4c3CC(C)(C)CC4=O)cc(NC3CCC(O)CC3)c2C(=O)N1 (stereo not given)	-0.467% (active)
Nc1nc(=O)n([C@H]2CC=C(CO)O2)cc1F	101%
COc1ccc(C2=NN(C=O)C(c3ccc(Oc4nc5c(c(=O)n(C)c(=O)n5C)n4C)c(OC)c3)C2)cc1 (stereo not given)	95.2%
Cc1c(-c2cnc3ccc(Cl)cc3c2C(=O)O)nnn1-c1ccc(Cl)cc1	88.7%
CN1CCN(CCCNC(=O)c2c3c(n4ccccc24)C(=O)c2ncccc2C3=O)CC1	14.9%
C(CCCSC1=NCCN1)CCSC1=NCCN1	41.4%
O=C(NC1CCCCCC1)c1ccc2c(=O)n3c(nc2c1)CCCCC3	84.6%
NC(=N\N=C/c1ccc(Cl)cc1Cl)/C(N)=N\N=C/c1ccc(Cl)cc1Cl	43.8%
CCOC(=O)C1=CCC(n2cc(F)c(=O)[nH]c2=O)O1 (stereo not given)	107%
COC(=O)[C@H](C)NC(=O)c1ccc(NC(=O)c2[nH]c(C)c(Cl)c2Cl)c(OCCN)c1	101%
O=C(Nc1cccc(Cn2c(=O)[nH]c3ccc(Oc4ncccn4)cc3c2=O)c1)c1cccc(Cl)c1	75.4%
Fc1ccc(/C=C/c2cc(/C=C/c3ccc(F)cc3)n(-c3cc(F)cc(F)c3)n2)cc1	83%
